Data from PubChem BioAssay.
Activity calls are given as the source filed them. Unless noted, no rule for the calls is given here.

Columns and labels:
[1] = A549 cell viability effects, profiling panel, calcein-AM fluorescence, 48 h, basal (AID 1162); settings: higher = more signal; also: test concentration not given here
[2] = adipocyte viability effects, profiling panel, cell-based, 3T3-L1 adipocytes, calcein-AM fluorescence, 48 h, basal (AID 1163); settings: 3T3-L1 adipocytes viability, higher = more signal; also: test concentration not given here
[3] = HepG2 cell viability effects, profiling panel, calcein-AM fluorescence, 48 h, basal (AID 1164); settings: higher = more signal; also: test concentration not given here
[4] = MM1S cell viability effects, profiling panel, calcein-AM fluorescence, 48 h, basal (AID 1165); settings: higher = more signal;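 also: viability of MM1S multiple myeloma cells under basal unstimulated conditions; test concentration not given here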
[5] = basal RPMI8226 viability, no added stimulus, profiling panel, cell-based, calcein-AM fluorescence, 48 h, PK04 Diversity Set (AID 1166); settings: RPMI8226 myeloma viability, higher = more signal;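 also: cells grown under basal conditions without added stimulus; test concentration not given here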
[6] = basal HepG2 mitochondrial membrane potential changes, profiling panel, cell-based, JC-1 fluorescence, 24 h, 100 nL compound (AID 1167); settings: higher = more signal; also: test concentration not given here
[7] = basal 3T3-L1 adipocyte mitochondrial potential changes, profiling panel, cell-based, JC-1 fluorescence, 3T3-L1 adipocytes, 24 h, 100 nL compound (AID 1168); settings: JC-1 mitochondrial fluorescence, higher = more signal, called active from +8 up or from −8 down; also: test concentration not given here
[8] = basal RPMI8226 mitochondrial membrane potential changes, profiling panel, cell-based, JC-1 fluorescence, 24 h, 100 nL compound (AID 1169); settings: RPMI8226 myeloma, JC-1 mitochondrial potential fluorescence, higher = more signal; also: test concentration not given here
[9] = basal MM1S mitochondrial membrane potential changes, profiling panel, cell-based, JC-1 fluorescence, 24 h, 100 nL compound (AID 1170); settings: higher = more signal; also: test concentration not given here
[10] = A549 lung cancer cell viability effects, profiling panel, resazurin fluorescence, 24 h, PK04 Diversity Set (AID 1171); settings: higher = more signal, called active from +8 up or from −8 down; also: test concentration not given here
[11] = HepG2 liver cancer cell viability effects, profiling panel, resazurin fluorescence, 24 h, PK04 Diversity Set (AID 1172); settings: higher = more signal; also: test concentration not given here
[12] = basal S. cerevisiae growth modulation, no modifier, primary screen, OD600, strain BY4716, 24 h, basal condition (AID 1173); settings: OD600, 24 h, higher = more signal, called active from +8 up or from −8 down
[13] = MM1S myeloma cell viability, profiling panel, resazurin fluorescence, basal, 24 h, PK04 Diversity Set (AID 1174); settings: higher = more signal, called active from +8 up or from −8 down;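 also: MM1S multiple myeloma cell line; test concentration not given here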
[14] = target: Dihydroorotate dehydrogenase (quinone), mitochondrial (Plasmodium falciparum (isolate 3D7)) (UniProt Q08210); assay: PfDHODH enzyme inhibitors, primary screen, biochemical, C-terminal His tag, absorbance 600 nm (AID 1175); settings: DCIP absorbance 600 nm, higher = more signal, called active from +8 up or from −8 down;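 also: recombinant parasite enzyme with a five histidine tag at its C terminus; test concentration not given here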
Sequence of Dihydroorotate dehydrogenase (quinone), mitochondrial (Plasmodium falciparum (isolate 3D7)) (Q08210 whole entry, looked up): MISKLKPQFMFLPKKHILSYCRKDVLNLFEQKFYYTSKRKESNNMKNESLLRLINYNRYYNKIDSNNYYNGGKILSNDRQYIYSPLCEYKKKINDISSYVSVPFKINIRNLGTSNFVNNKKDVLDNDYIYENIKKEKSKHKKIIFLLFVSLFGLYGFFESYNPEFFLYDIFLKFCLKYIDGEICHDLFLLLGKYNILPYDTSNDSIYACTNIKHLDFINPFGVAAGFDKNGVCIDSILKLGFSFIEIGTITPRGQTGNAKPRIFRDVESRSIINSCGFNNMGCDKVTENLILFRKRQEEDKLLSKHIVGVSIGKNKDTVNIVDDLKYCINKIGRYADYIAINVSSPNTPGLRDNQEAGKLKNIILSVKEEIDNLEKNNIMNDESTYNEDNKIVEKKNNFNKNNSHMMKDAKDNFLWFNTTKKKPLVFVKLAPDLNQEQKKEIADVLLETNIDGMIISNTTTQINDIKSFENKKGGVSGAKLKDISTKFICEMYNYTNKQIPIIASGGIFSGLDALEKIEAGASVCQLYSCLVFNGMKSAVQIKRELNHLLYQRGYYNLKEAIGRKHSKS

[15] = P. aeruginosa biofilm formation inhibitors, primary screen, strain PAO1, LB-PBS medium, absorbance 600 nm (AID 1176); also: test concentration not given here; settings: P. aeruginosa PAO1 growth/biofilm, A600, 12 h; higher = more signal
[16] = S. cerevisiae RM11-1a growth modifiers, primary screen, strain RM11-1a, OD600, basal, 24 h (AID 1177); settings: OD600, 24 h, higher = more signal, called active from +8 up or from −8 down;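 also: cultures grown under basal conditions with no added stressor; test concentration not given here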
[17] = E. coli acrAB mutant growth effects, primary screen, E. coli filamentation inducers, strain DRC39, OD650, 24 h (AID 1178); settings: higher = more signal, called active from +8 up or from −8 down;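 also: growth measured as culture turbidity by optical density at 650 nm; test concentration not given here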
[18] = E. coli acrAB mutant growth effects, primary screen, E. coli filamentation inducers, strain DRC39, OD650, 48 h (AID 1179);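 also: screen aims at cell division blockers that make cells filament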; settings: E. coli DRC39 delta-acrAB growth, higher = more signal, called active from +8 up or from −8 down
[19] = RPMI8226 myeloma cell viability, profiling panel, resazurin fluorescence, basal, 24 h, PK04 Diversity Set (AID 1180); settings: higher = more signal;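 also: RPMI8826 multiple myeloma cell line at 5000 cells per well; test concentration not given here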
[20] = target: E3 ubiquitin-protein ligase XIAP (Homo sapiens) (UniProt P98170); assay: XIAP binders, primary screen, biophysical, small-molecule microarray, fluorescence 635 nm (AID 1181); settings: small-molecule microarray binding, higher = more signal;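 also: score merges 667 nm emission and signal to noise over triplicate slides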
Sequence of E3 ubiquitin-protein ligase XIAP (Homo sapiens) (P98170 whole entry, looked up): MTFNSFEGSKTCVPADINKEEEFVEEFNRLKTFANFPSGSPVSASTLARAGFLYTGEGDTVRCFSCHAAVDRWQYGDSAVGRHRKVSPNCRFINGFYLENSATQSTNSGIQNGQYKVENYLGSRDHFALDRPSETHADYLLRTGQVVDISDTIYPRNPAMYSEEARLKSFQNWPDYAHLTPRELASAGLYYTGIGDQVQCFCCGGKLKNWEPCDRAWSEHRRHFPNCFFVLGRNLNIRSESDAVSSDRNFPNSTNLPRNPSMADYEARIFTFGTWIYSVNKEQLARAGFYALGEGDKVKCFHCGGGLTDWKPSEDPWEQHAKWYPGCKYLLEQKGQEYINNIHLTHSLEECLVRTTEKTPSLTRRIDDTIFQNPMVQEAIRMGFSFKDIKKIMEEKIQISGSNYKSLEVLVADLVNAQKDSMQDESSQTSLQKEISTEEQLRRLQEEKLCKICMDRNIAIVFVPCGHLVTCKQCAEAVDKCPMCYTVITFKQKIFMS

COc1cc2c(cc1OC)CN(C(=O)[C@@H]1[C@H]3C(=O)O[C@H](c4ccccc4)[C@H](c4ccccc4)N3[C@H](c3ccc(OCCO)cc3)[C@@]13C(=O)Nc1ccc(C#CC4(O)CCCCCC4)cc13)CC2
z-score [1]: 2.93 | z-score [2]: 1.72 | z-score [3]: 0.988 | z-score [4]: -0.0788 | z-score [5]: 0.792 | z-score [6]: -0.555 | z-score [7]: 0.601 (inactive) | z-score [8]: -0.831 | z-score [9]: -1.3 | z-score [10]: 0.36 (inactive) | z-score [11]: 0.61 | z-score [12]: -0.257 (inactive) | z-score [13]: 0.341 (inactive) | composite z-score [14]: -1.3 (inactive) | z-score [15]: 4.2 (inactive) | z-score [16]: 2.82 (inactive) | z-score [17]: 0.312 (inactive) | z-score [18]: 0.854 (inactive) | z-score [19]: -0.221 | composite z-score [20]: -0.0382

CC1CC/C=C\[C@H]2OC34C=CCN(C(C)C)C(=O)[C@H]3N(CCCCCCO)C(=O)[C@@H]4C2C(=O)O1 (stereo not given in full)
z-score [1]: -0.868 | z-score [2]: 1.53 | z-score [3]: 0.25 | z-score [4]: 1.2 | z-score [5]: 0.626 | z-score [6]: -0.0558 | z-score [7]: -0.0814 (inactive) | z-score [8]: -0.426 | z-score [9]: -1.04 | z-score [10]: 0.599 (inactive) | z-score [11]: 0.609 | z-score [12]: -0.815 (inactive) | z-score [13]: 0.794 (inactive) | composite z-score [14]: -0.36 (inactive) | z-score [15]: 0.345 (inactive) | z-score [16]: -0.908 (inactive) | z-score [17]: 1.05 (inactive) | z-score [18]: 0.864 (inactive) | z-score [19]: 2.06 | composite z-score [20]: 0.0914

O=C(NCC(F)(F)F)[C@@H]1c2ccccc2C(=O)N(Cc2ccc(OC(F)(F)F)cc2)[C@H]1c1ccc(CO)cc1
z-score [1]: 0.0723 | z-score [2]: -0.302 | z-score [3]: -0.27 | z-score [4]: -0.404 | z-score [5]: -0.207 | z-score [6]: 1.66 | z-score [7]: 0.506 (inactive) | z-score [8]: 0.941 | z-score [9]: -0.54 | z-score [10]: 1.01 (inactive) | z-score [11]: 1.09 | z-score [12]: -1.13 (inactive) | z-score [13]: 0.482 (inactive) | composite z-score [14]: -0.504 (inactive) | z-score [15]: -0.177 (inactive) | z-score [16]: 0.0971 (inactive) | z-score [17]: 0.504 (inactive) | z-score [18]: 0.632 (inactive) | z-score [19]: 1.04 | composite z-score [20]: 0.104

CCCCCCc1nc(C2CC2)cc2c1[Si](C(C)C)(C(C)C)O[C@H]2c1ccccc1
z-score [1]: -0.036 | z-score [2]: -0.177 | z-score [3]: -0.106 | z-score [4]: -0.892 | z-score [5]: -0.517 | z-score [6]: -1.09 | z-score [7]: -0.731 (inactive) | z-score [8]: 0.573 | z-score [9]: 0.0835 | z-score [10]: 0.254 (inactive) | z-score [11]: -0.868 | z-score [12]: 0.391 (inactive) | z-score [13]: -0.749 (inactive) | composite z-score [14]: 0.423 (inactive) | z-score [15]: 0.0672 (inactive) | z-score [16]: -0.553 (inactive) | z-score [17]: -0.476 (inactive) | z-score [18]: -0.594 (inactive) | z-score [19]: -0.249 | composite z-score [20]: -0.0872

NC(=O)NCC#Cc1ccc2c(c1)[C@]1(C(=O)N2)[C@H](C(=O)NC[C@H](O)c2ccccc2)[C@H]2C(=O)O[C@H](c3ccccc3)[C@H](c3ccccc3)N2[C@@H]1c1ccc(OCCO)cc1
z-score [1]: -0.313 | z-score [2]: 0.468 | z-score [3]: 0.0249 | z-score [4]: -0.254 | z-score [5]: 1.25 | z-score [6]: -2.05 | z-score [7]: -0.183 (inactive) | z-score [8]: -1.1 | z-score [9]: -0.642 | z-score [10]: 0.818 (inactive) | z-score [11]: 0.815 | z-score [12]: 1.5 (inactive) | z-score [13]: 0.449 (inactive) | composite z-score [14]: -1.11 (inactive) | z-score [15]: 1.72 (inactive) | z-score [16]: 2.91 (inactive) | z-score [17]: 0.615 (inactive) | z-score [18]: 0.541 (inactive) | z-score [19]: 1.3 | composite z-score [20]: 0.11

Cc1ccccc1C(O)C1C=CC2C(=O)N(C)C(=O)C2N1N(c1ccccc1)c1ccccc1 (stereo not given)
z-score [1]: -0.665 | z-score [2]: -1.41 | z-score [3]: 0.655 | z-score [4]: -0.967 | z-score [5]: 0.0748 | z-score [6]: 0.02 | z-score [7]: -0.41 (inactive) | z-score [8]: -0.217 | z-score [9]: -0.41 | z-score [10]: -0.191 (inactive) | z-score [11]: -0.417 | z-score [12]: 0.0882 (inactive) | z-score [13]: -0.166 (inactive) | composite z-score [14]: 0.0842 (inactive) | z-score [15]: 0.53 (inactive) | z-score [16]: 0.591 (inactive) | z-score [17]: -0.209 (inactive) | z-score [18]: -0.334 (inactive) | z-score [19]: -0.0373 | composite z-score [20]: 0.396

[N-]=[N+]=NCc1ccccc1[C@H]1OC(c2ccc(OCCCO)cc2)=N[C@@]1(CCS(=O)(=O)c1ccccc1)C(=O)NCC(O)CO (stereo not given in full)
z-score [1]: -0.257 | z-score [2]: 0.538 | z-score [3]: 0.0325 | z-score [4]: -0.381 | z-score [5]: 0.429 | z-score [6]: -1.57 | z-score [7]: 0.466 (inactive) | z-score [8]: -0.221 | z-score [9]: -1.78 | z-score [10]: -0.317 (inactive) | z-score [11]: 0.044 | z-score [12]: 0.323 (inactive) | z-score [13]: -0.315 (inactive) | composite z-score [14]: 1.09 (inactive) | z-score [15]: 1.76 (inactive) | z-score [16]: 1.64 (inactive) | z-score [17]: 0.852 (inactive) | z-score [18]: -0.679 (inactive) | z-score [19]: 0.0345 | composite z-score [20]: -0.0553

COCCCNC(=O)[C@@]1(Cc2ccccc2N=[N+]=[N-])N=C(c2ccc(OCCCO)cc2)O[C@H]1c1ccccc1
z-score [1]: -1.07 | z-score [2]: 0.538 | z-score [3]: -0.412 | z-score [4]: -1.41 | z-score [5]: -2.78 | z-score [6]: 1.02 | z-score [7]: 1.27 (inactive) | z-score [8]: -1.03 | z-score [9]: -0.34 | z-score [10]: 0.308 (inactive) | z-score [11]: -0.0132 | z-score [12]: -0.632 (inactive) | z-score [13]: -0.681 (inactive) | composite z-score [14]: 0.328 (inactive) | z-score [15]: 0.441 (inactive) | z-score [16]: -0.115 (inactive) | z-score [17]: 0.987 (inactive) | z-score [18]: -0.325 (inactive) | z-score [19]: -0.647 | composite z-score [20]: 0.234
